Results reported in PubChem BioAssay AID817 (Emory University Molecular Libraries Screening Center, 2007).
Screen size: about 140,000 compounds; about 300 (0.21%) were called active.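 How the source made its calls: active means z-score above 3 at both the 24 hr and the 30 hr optical density reads; inactive means the rest, inconclusive results apart.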 The full list was thinned out, with actives kept by preference.

Experiment: restorers of sdo1-deficient yeast growth – S. cerevisiae, bone marrow failure model, primary screen (AID 817);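 further: z-score against mean and SD of all compound wells on the same plate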
Conditions: S. cerevisiae sdo1-depleted JHY4D growth rescue, at 10 µM, stronger effect = higher value, pdr5 snq2 efflux-pump mutant strain
[1] = OD600, measured here: growth rescue at 24 h

Row | Structure (SMILES) | z-score (OD600 30 h) | z-score [1]
1 | C/C(=N\NC(=O)c1ccc(NS(=O)(=O)c2cccs2)cc1)c1ccc2ccccc2c1 | 0.3 (inactive) | 0.75
2 | COc1ccc(/C=C/C(=O)OCC(=O)NCc2cccs2)cc1OC | 1.04 (inactive) | 0.67
3 | CCOC(=O)c1c(/N=C/C2C(=O)CC(C)(C)CC2=O)sc(C)c1C | 0.94 (inactive) | 1.36
4 | Cc1ccc(C)c(OCC(=O)N2CCN(C(=O)c3ccco3)CC2)c1 | 2.17 (inactive) | 2
5 | CCOc1cc(NC(=S)NCCCOC)c(OCC)cc1NC(=O)c1ccco1 | 0.22 (inactive) | -0.09
6 | O=C(NC(=O)N1CCOCC1)c1ccccc1 | 0.99 (inactive) | 0.24
7 | CCOc1cccc(OCCCOc2cccc3cccnc23)c1 | -1.11 (inactive) | -0.59
8 | CC(C)CNC(=O)CC(NCC(C)C)C(=O)O (centres undefined) | 0.7 (inactive) | 0.56
9 | O=C(OCC(=O)c1c[nH]c2ccccc12)c1cccc(O)c1 | 0 (inactive) | 0
10 | CCOc1ccc(C(=O)NC(=S)Nc2ccc(NC(=O)C(C)C)cc2)cc1[N+](=O)[O-] | -0.64 (inactive) | 0.38
11 | Cc1ccc(Sc2ccncc2S(N)(=O)=O)cc1 | 1.59 (inactive) | 0.76
12 | COc1ccc(-c2nnco2)cc1OC | 12.4 (active) | 7.83
13 | Cc1sc2nc(CC(N)=O)[nH]c(=O)c2c1-c1ccccc1 | 0.91 (inactive) | 0.6
14 | COc1ccc(COC(=O)N/N=C(\C)CC(=O)Nc2ccc(Cl)cc2)cc1 | -0.6 (inactive) | -0.79
15 | CC1(C)C=C2[C@H]3CC[C@@H]4[C@@]5(C)CCC(=O)C(C)(C)[C@@H]5CC[C@@]4(C)[C@]3(C)CC[C@@]2(C(=O)O)CC1 | -0.02 (inactive) | -0.53
16 | N/C(=N\OC(=O)N1c2ccccc2Sc2ccccc21)c1ccc(Br)cc1 | -1.34 (inactive) | -1.41
17 | O=C(NC(=S)Nc1ccc2oc(=O)ccc2c1)c1ccc(-c2cccc(Cl)c2Cl)o1 | -0.64 (inactive) | 0.44
18 | CCOc1ccc(C(=O)NC(=S)Nc2ccc(N3CCOCC3)c(Cl)c2)cc1[N+](=O)[O-] | -1.76 (inactive) | -1.28
19 | O=C(Nc1ccc(CSc2ccccc2)cc1)c1ccc(CN2CCOCC2)cc1 | -1.65 (inactive) | -1.3
20 | O=[N+]([O-])c1cccc(S(=O)(=O)N2CCCCCC2)c1 | 0.38 (inactive) | -0.08
21 | O=C(CSc1nnc(-c2ccncc2)o1)NCc1ccc(Cl)cc1 | 0.26 (inactive) | -0.05
22 | Cc1nnnn1/C(=C\c1ccccc1)C(=O)OCC(=O)N1CC2(C)CC1CC(C)(C)C2 (centres undefined) | -1.27 (inactive) | -0.83
23 | COC(=O)c1c(NC(=O)CN2C(=O)NC(CCc3ccccc3)C2=O)sc2c1CCCCC2 (centres undefined) | 0.43 (inactive) | 0.79
24 | Cc1ccc(Nc2ccc(C(N)=O)cc2[N+](=O)[O-])cc1 | 0.35 (inactive) | 0.28
25 | O=C(CCN1C(=O)c2ccccc2C1=O)C1=NN[C@@H]2C(=O)N(c3ccc(F)cc3)C(=O)[C@H]12 | 0.12 (inactive) | -0.42
26 | Cc1ccc(N=C2NC(=O)c3cccc([N+](=O)[O-])c32)cc1 | 0.32 (inactive) | 0.33

Row | Structure (SMILES) | z-score (OD600 30 h) | z-score [1]
27 | NS(=O)(=O)c1cc(C(=O)NCCOc2ccccc2)c(Cl)cc1Cl | -0.22 (inactive) | -0.02
28 | CCCn1c(C)cc(/C=C(\C#N)C(=O)OCC(=O)Nc2cc(OC)c(OC)c(OC)c2)c1C | -0.22 (inactive) | -0.65
29 | Cc1cccc(Nc2nc3c(S(=O)(=O)c4ccccc4)nnn3c3ccccc23)c1C | 2.09 (inactive) | 3.12
30 | CCc1ccc(C2N3CC4([N+](=O)[O-])CN2CC([N+](=O)[O-])(C3)C4(C)C)cc1 (centres undefined) | 1.48 (inactive) | 1.35
31 | O=C(Cc1cccc2ccccc12)NCCC1=CCCCC1 | -0.77 (inactive) | -0.75
32 | CC[C@H]1OC(=O)[C@H](C)[C@@H](O[C@H]2C[C@@](C)(OC)[C@@H](O)[C@H](C)O2)[C@H](C)[C@@H](O[C@@H]2O[C@H](C)C[C@H](N(C)C)[C@H]2O)[C@](C)(O)C[C@@H](C)[C@@H]2N[C@@H](COCCOC)O[C@H]([C@H]2C)[C@]1(C)O | 2.24 (inactive) | 2.51
33 | COc1ccc2c(c1)C(SCC(=O)NCc1ccccc1)CC(C)(C)O2 (centres undefined) | -0.16 (inactive) | -0.58
34 | O=S(=O)(/N=C(/Nc1ccccn1)c1ccccc1)c1ccc(Cl)cc1 | 5.14 (active) | 4.98
35 | COCCCNC(=O)CNC(=S)N(Cc1cc(OC)c(OC)c(OC)c1)C1CCCC1 | 1.27 (inactive) | 0.62
36 | COc1ccc2c(Cl)c(-c3nnco3)sc2c1 | -1.26 (inactive) | -0.79
37 | CC(=O)Nc1ccc(S(=O)(=O)NC2(C(F)(F)F)C(=O)Nc3c2c(=O)[nH]c(=O)n3Cc2ccccc2)cc1 (centres undefined) | 0.9 (inactive) | -0.08
38 | COc1cc(OC)cc(C(=O)NCC(=O)OCc2csc(-c3ccccc3)n2)c1 | -0.49 (inactive) | -0.88
39 | O=C(/C=C/c1cccc([N+](=O)[O-])c1)NCCSCc1ccco1 | -0.03 (inactive) | -0.07
40 | COc1ccc(/C(C)=N/NC(=O)CCC(=O)Nc2ccc(Cl)cc2Cl)c(OC)c1 | 5.63 (active) | 5.64
41 | FC(F)(F)c1cccc(N/N=C/c2ccccc2)c1 | -1.78 (inactive) | -1.53
42 | CN(C)C(CNC(=O)c1ccc(S(=O)(=O)NCc2ccco2)cc1)c1ccccc1 (centres undefined) | 0.96 (inactive) | 0.68
43 | Cc1ccc(Nc2cc(C)nc3c(C)ccc([N+](=O)[O-])c23)cc1 | -2.1 (inactive) | -1.28
44 | COc1cc(/C=C/C(=O)OCC(=O)Nc2cccc(Oc3ccccc3)c2)ccc1O | -0.4 (inactive) | 0.4
45 | COc1ccc(NC(=O)CC2C(=O)OCC3CCCCN32)cc1Cl (centres undefined) | 0.14 (inactive) | -0.04
46 | CCc1cccc(CC)c1NC(=S)NCc1ccc2[nH]c(C)cc2c1 | -0.04 (inactive) | 0.97
47 | Cc1cccc2cc(CN(Cc3cccs3)C(=S)NCc3ccco3)c(=O)[nH]c12 | -0.84 (inactive) | -0.86
48 | CCOc1ccccc1C1CC(c2cccc(NS(C)(=O)=O)c2)=NN1C(=O)c1ccccc1 (centres undefined) | -0.43 (inactive) | -0.52
49 | S=C(NCCc1ccccc1)NCc1ccccc1Cl | -1.82 (inactive) | -1.22
50 | COc1ccccc1-n1c(C)nc2cc(C(=O)NCc3ccc4c(c3)OCO4)ccc21 | -0.72 (inactive) | -1.61
51 | Cc1[nH]c2ccccc2c1/C=N/NC(=O)CNC(=O)c1ccc2c(c1)OCO2 | 1.92 (inactive) | 3.35
52 | CCCCC(=O)N/N=C(\C)CC(=O)Nc1cc(Cl)ccc1OC | 0.09 (inactive) | -0.2
